Source: PubChem
This is a sample that favours compounds with a hit; in the whole collection about 21% have one here.
CHX counter – affects cycloheximide protein synthesis inhibition readout, counter-screen; cell reporter, cycloheximide protein synthesis inhibition counterscreen; max response, %; 300,000 compounds, 12% hits; in the data active means max response mostly above about 13%, no sharp cut-off; inactive means mostly below about 14%; further: read at 38.3 µM for the half of the compounds with a filed dose
NS1 function inh – influenza NS1 inhibition. 270,000 compounds, 0.4% hits. Potency, µM (series often up to 46.1 µM); calls by dose curve; further: actives are rising curves; nearly all actives have a fitted effect of over 50% in size
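Read-out: OD600 growth recovery of NS1-expressing budding yeast. Cells grown overnight at 30C in -URA glucose medium, washed, resuspended and diluted 1:100 in 2% galactose assay medium, pH 6.0. Same strain lacking NS1 served as positive control.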
SARS PLpro yeast – SARS-CoV PLP inhibition in yeast. 330,000 compounds, 0.19% hits. S. cerevisiae expressing SARS-CoV PLpro, growth rescue. Potency, µM (highest dose often 32.9 µM), hits mostly activators. AID 485353; calls by dose curve; further: nearly all actives have a fitted effect of over 55% in size
Pf growth 96h – inhibits malaria parasite growth, 96 h. P. falciparum luciferase reporter growth, 96 h. Potency, µM (titrated, usually from 28.7 µM), hits mostly inhibitors. 320,000 compounds, 6.9% hits
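Infected RBCs, 2% Hct / 0.05% parasitemia final; luciferase-reporter P. falciparum; cpd 96 h, 37 C, 5% CO2; luciferase detection reagent; luminescence.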
Shiga inhibitor – inhibitors of Shiga toxin in Vero cells; Vero cells, Shiga toxin protein synthesis inhibition reporter; inhibition, % at 38.7 µM; 290,000 compounds, 9.2% hits; in the data active means inhibition mostly above about 28%, no sharp cut-off; inactive means mostly below about 43%
Pf growth 48h – inhibits P. falciparum growth in the first generation, 48 h | P. falciparum luciferase growth in erythrocytes, 48 h | 310,000 compounds, 5.9% hits | Potency, µM (series often up to 28.7 µM), actives largely listed as inhibitors
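Luciferase-expressing parasites in RBCs, 2% Hct / 0.1% parasitemia final; RPMI 1640 + 0.5% Albumax; 37 C, 5% CO2, one generation; luminescence read-out, lower signal = inhibition.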
Numbers stand for hits; [ ] = dose if it differs, or a comment. Unless noted, the call rests on the fitted dose curve; in most records, active means well fitted inhibition curve with a large enough effect; inconclusive means small, poorly fitted or top-dose-only effect, or another doubt; inactive means no such curve, though single readings can be large or run the other way.

For CC1CCC(NC(=O)c2ccc(/C=C3\Oc4ccccc4N(C)C3=O)cc2)CC1 (stereo not drawn) the results were CHX counter 25, NS1 function inh inactive, SARS PLpro yeast inactive, Pf growth 96h inactive, Shiga inhibitor inactive and Pf growth 48h inactive.
Screening Cc1ccc(S(=O)(=O)N(CC(=O)NCC2CCCO2)Cc2ccc(F)cc2)cc1 (stereo not drawn) returned CHX counter inactive, NS1 function inh inactive, SARS PLpro yeast inactive, Pf growth 96h inactive, Shiga inhibitor inactive and Pf growth 48h inconclusive.
`Fc1cc(Cl)ccc1NC1=NCCCCC1` gave CHX counter inactive, NS1 function inh inactive, SARS PLpro yeast inactive, Pf growth 96h inactive, Shiga inhibitor inactive and Pf growth 48h inactive.
For COc1cc(C(=O)Nc2ccccc2NC(=O)c2cc(OC)c(OC)c(OC)c2)cc(OC)c1OC the results were CHX counter inactive, NS1 function inh inactive, SARS PLpro yeast inactive, Pf growth 96h inactive, Shiga inhibitor inactive and Pf growth 48h inconclusive.
Cc1cccc(/C(N)=N/OC(=O)c2ccco2)c1 was read as CHX counter 26, NS1 function inh inactive, SARS PLpro yeast inactive, Pf growth 96h inconclusive and Shiga inhibitor 72.
CC12CCC3C(CCC4CC(O)CCC43C)C1CC=C2c1ccccc1 (stereo not drawn) was read as CHX counter inactive and Shiga inhibitor inactive.
`O=C(c1ccccc1)c1ccc(OCCCN2CCCC2)cc1` gave CHX counter 27.6, NS1 function inh inactive, SARS PLpro yeast inactive, Pf growth 96h inactive, Shiga inhibitor 43.7 and Pf growth 48h inactive.
Screening COc1ccc(NC(C)=O)cc1NC(=O)C1CCCN1C(=O)c1cccs1 (stereo not drawn) returned SARS PLpro yeast inactive, Pf growth 96h inactive and Pf growth 48h inactive.
For COc1ccccc1C(=O)ON=C1c2ccccc2-c2ccccc21 the results were CHX counter 19, NS1 function inh inactive, SARS PLpro yeast inactive, Pf growth 96h 1.7µM, Shiga inhibitor inactive and Pf growth 48h inactive.
O=[N+]([O-])c1cc2c(cc1Br)CCN2 was read as CHX counter inactive, NS1 function inh inactive, SARS PLpro yeast inactive, Pf growth 96h inconclusive, Shiga inhibitor inactive and Pf growth 48h inactive.
OCCN(Cc1ccccc1)CC(O)COc1ccc2c(c1)OCO2 (stereo not drawn) was read as CHX counter inactive, NS1 function inh inactive, SARS PLpro yeast inactive, Pf growth 96h inactive, Shiga inhibitor inactive and Pf growth 48h inactive.
Screening COc1ccc(Cl)cc1S(=O)(=O)N(C)CC(=O)N1CCCC1 returned CHX counter inactive, NS1 function inh inactive, SARS PLpro yeast inactive, Pf growth 96h 5.86µM, Shiga inhibitor inactive and Pf growth 48h inactive.
Cc1ccc(S(=O)(=O)Nc2cc(C(F)(F)F)ccc2N2CCOCC2)cc1 was read as CHX counter inactive, NS1 function inh inactive, SARS PLpro yeast inactive, Pf growth 96h 13.1µM, Shiga inhibitor inactive and Pf growth 48h inconclusive.
For CC1CCCN(C(=O)C2CCN(S(=O)(=O)c3ccccc3)CC2)C1 (stereo not drawn) the results were SARS PLpro yeast inactive.
`Cc1ccc2c(CN(C)Cc3cccc(F)c3)cc(=O)oc2c1C` gave CHX counter 22.5, NS1 function inh inactive, SARS PLpro yeast inactive, Pf growth 96h inactive, Shiga inhibitor inactive and Pf growth 48h inactive.
`COC(=O)c1ccc(OCC(O)CN(CC(C)C)CC(C)C)cc1` (stereo not drawn) gave CHX counter inactive, NS1 function inh inactive, SARS PLpro yeast inactive, Pf growth 96h inconclusive, Shiga inhibitor inactive and Pf growth 48h 13µM.
Screening Cn1c2ccsc2c2cnn(Cc3ccccc3F)c(=O)c21 returned CHX counter inactive and Shiga inhibitor inactive.
C=CCN(Cc1nc(-c2ccccc2)no1)C(=O)c1ccc2c(c1)OCO2 was read as CHX counter inactive, NS1 function inh inactive, SARS PLpro yeast inactive, Pf growth 96h inactive, Shiga inhibitor inactive and Pf growth 48h inactive.
`Cc1ccc(C(=O)/C=C/c2ccc3ncccc3c2)cc1` gave CHX counter 48.5, NS1 function inh inactive, SARS PLpro yeast inactive, Pf growth 96h inactive, Shiga inhibitor 47.1 and Pf growth 48h inactive.
